Reference: PubChem BioAssay AID2685 (National Center for Advancing Translational Sciences (NCATS), 2010)
About 2,100 (0.66%) of roughly 320,000 compounds were called active. Not shown: some 53% with an inconclusive outcome. The sample holds actives, similar compounds and a random draw of the others, so the mix is not that of the screen. Calls come from the whole dose curve; as a rule, active = well fitted inhibition curve with a large enough effect in the signal ratio, with a control signal flat (not every such curve was filed as active); inconclusive = small, poorly fitted or top-dose-only effect, or effect the other way, or a change in a side signal; inactive = flat fitted curve, though single readings scatter; the % refers to the signal ratio.

Assay: qHTS Assay for Lipid Storage Modulators in Drosophila S3 Cells;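 for cell number change: cells counted by Cell Tracker Red CMTPX staining in the red channel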; for lipid storage change, negative = inhibition: % is set by controls: 0 for no effect and ±100 for the full control effect
Settings: BODIPY lipid droplet fluorescence, 18-24 h, cells fed with added oleic acid; cell number change: measured here: cell count max response; series mostly up to 46.1 µM; lipid storage change, negative = inhibition: at the top concentration
Method in brief: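 Drosophila S3 cells got compounds at several concentrations plus oleic acid (400 uM solution). Laser-scanning cytometry with 488 nm excitation read lipid droplets at 500-530 nm and cells at 575-640 nm. Percent activity was relative to 20 uM Triacsin C.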
Potency is the fitted concentration of half-maximal effect.

| Compound | outcome | Potency | cell number change | lipid storage change, negative = inhibition |
| --- | --- | --- | --- | --- |
| COc1cccc(NC(=O)CSc2nc3scc(C)c3c(=O)[nH]2)c1 |  | 0.58 µM (active) | 2.56% |  |
| O=C(CN1CCC(NC(=O)c2ccccc2F)CC1)NCc1ccc(F)cc1 |  | 20.6 µM (active) | -14.5% |  |
| COc1ccc(/C=C2\Cc3ccccc3C2=O)cc1OC |  |  | -17.4% | 0.0747% (inactive) |
| CCCN(C(=O)c1c(-c2ccccc2)noc1C)c1c(N)n(Cc2ccccc2)c(=O)[nH]c1=O |  | 1.84 µM (active) | 9.83% |  |
| CCc1ccc2[nH]c3nc(SCC(=O)NCC4CCCO4)nnc3c2c1 (stereo not drawn) |  |  | 8.06% | -11.3% (inactive) |
| O=C(Nc1cccc(NC(=O)c2ccccc2Cl)c1)c1ccc([N+](=O)[O-])o1 |  |  |  | -9.13% (inactive) |
| NS(=O)(=O)c1ccc(CCNC(=O)C(=O)NCC2OCCN2S(=O)(=O)c2ccc(Cl)cc2)cc1 (stereo not drawn) |  |  | -8.07% | 12.9% (inactive) |
| Cc1ccc(C)c(-n2c(SCC(=O)O)nc3sc4c(c3c2=O)CCCC4)c1 |  | 0.116 µM (active) | 13% |  |
| Nc1cccc2c1C(=O)N(C(=O)/C=C/c1ccc(F)cc1)C2=O |  |  | -29.8% | -17.9% (inactive) |
| Cn1cnnc1SCC(=O)N1c2ccccc2-c2c(ssc2=S)C1(C)C |  |  | 1.3% | 10.2% (inactive) |
| CC(=O)C1=C(O)C(=O)N(CCO)C1c1ccccc1 (stereo not drawn) |  |  | 1.42% | -9.46% (inactive) |
| CCOC(=O)/C(C#N)=C/c1cc2cc(C)c(C)cc2nc1Cl |  |  | -0.849% | 18.6% (inactive) |
| CCN(CC)CC(=O)N1CCCC(N2CCN(c3cccc(C(F)(F)F)c3)CC2)C1 (stereo not drawn) |  |  | 21% | 12.5% (inactive) |
| O=C(CS(=O)c1ccccc1[N+](=O)[O-])Oc1ccc(Br)cc1 (stereo not drawn) |  |  | 2.35% | 3.04% (inactive) |
| O=S(=O)(N/N=C\C=C\c1ccccc1)c1ccc(Cl)cc1 |  | 11.6 µM (active) | -34.4% |  |
| CCCNC(=O)CC(NS(=O)(=O)c1ccc(Cl)cc1)c1ccco1 (stereo not drawn) |  |  | 17.5% | 19.4% (inactive) |
| Cc1cc(=O)n2nc(N3CCCC(C(=O)NCc4cccc(Br)c4)C3)sc2n1 (stereo not drawn) | inactive |  |  |  |
| CCN(CC(=O)Nc1c(F)cccc1F)C(=O)c1ccc(S(=O)(=O)N2CCCC2)cc1 |  |  | 23.3% | 24.8% (inactive) |
| CCNC(=S)NNC(=O)c1ccc(=O)n(Cc2ccccc2)c1 |  |  | 8.31% | 12.6% (inactive) |

| Compound | outcome | Potency | cell number change | lipid storage change, negative = inhibition |
| --- | --- | --- | --- | --- |
| O=C(CN1CCN(S(=O)(=O)c2ccccc2)CC1)NC1CC1 |  |  | -0.697% | -13% (inactive) |
| Cc1cccn2c(=O)c3cc(C(=O)NCCCN4CCOCC4)n(C)c3nc12 |  |  |  | 21.1% (inactive) |
| COc1ccc(OC)c(S(=O)(=O)N2CCCC(C(=O)N3CCCCCC3)C2)c1 (stereo not drawn) |  | 3.26 µM (active) | -13.8% |  |
| CCOC(=O)c1c(-c2ccc(C)cc2)csc1NC(=O)/C(C#N)=C/c1ccc(O)c(OC)c1 |  | 23.1 µM (active) | -27.7% |  |
| CCOC(=O)C1=C(CN2CCSCC2)NC(=O)NC1c1cccc([N+](=O)[O-])c1 (stereo not drawn) |  |  | -8.36% | 7.96% (inactive) |
| CSc1nsc(SCC(=O)Nc2ccc(OC(C)=O)cc2)n1 |  |  | -8.58% | 1.8% [at 9.22 µM] (inactive) |
| O=C(c1ccccc1)N1CCN(c2ncnc3c2cnn3-c2ccccc2)CC1 |  |  | -7.55% | -12.6% (inactive) |
| COc1cc2c(cc1OC)CN(C(=O)Nc1ccccc1Cl)CC2 |  |  | -24.6% | 11.9% (inactive) |
| O=C(c1cc(=O)c2cc(Cl)ccc2o1)N1CCN(Cc2ccccc2)CC1 |  |  | 10.7% | 11.7% (inactive) |
| COc1cccc(CN2CC(C(=O)NCCCn3cccn3)CCC2=O)c1 (stereo not drawn) |  |  | 0.348% | -17.1% (inactive) |
| COCC(=O)Nc1cc(C(=O)NCC(C)C)ccc1Cl |  |  | 4.26% | 12.1% (inactive) |
| O=C(Nc1ccc(S(=O)(=O)N2CCCC2)cc1)c1ccc(CN2CCOCC2)cc1 | inactive |  | 0.801% |  |
| Cc1ccc2nc(SCC(=O)Nc3ccc(Br)cc3)nc(=O)n2c1 |  |  | -15.9% | -21.1% (inactive) |
| CN=C(Nc1ccc(C(=O)OC)s1)c1ccccc1 |  |  |  | 12.5% (inactive) |
| Cc1ccc(C(=O)/C=C/N(C)C)o1 |  |  | -4.62% | -9.3% (inactive) |
| COc1cccc(C(=O)Nc2ccc3ccccc3c2)c1 | inactive |  | 24% |  |
| CCOC(=O)c1sc(NC(=O)c2ccoc2C)c(C(N)=O)c1C |  | 0.731 µM (active) | -15.9% |  |
| CCN(CC)CCn1c(=N)n(CC(O)c2ccco2)c2ccccc21 (stereo not drawn) | inactive |  | 6.57% |  |
| O=C(NCCCNC(=O)c1ccccc1Br)c1ccccc1Br |  |  | -12.7% | -4.06% (inactive) |

| Compound | outcome | Potency | cell number change | lipid storage change, negative = inhibition |
| --- | --- | --- | --- | --- |
| CC(C)(C)NC(=O)C(c1ccc(F)cc1)N(Cc1ccco1)C(=O)c1csnn1 (stereo not drawn) |  |  | -0.0921% | 13.7% (inactive) |
| CC(C)(C)Cc1nnc(NS(=O)(=O)c2ccc(F)cc2)s1 |  | 0.0517 µM (active) | -2.36% |  |
| FC(F)(F)c1ccnc(N2CCN(Cc3cnc(-c4ccccc4)[nH]3)CC2)c1 |  |  | 15% | 8.54% (inactive) |
| CCCOc1ccc(N2C(=O)CC(NCc3cccs3)C2=O)cc1 (stereo not drawn) |  |  | 15.4% | 4.41% (inactive) |
| Cn1cc(C=O)c2cc(F)ccc21 |  |  |  | 0.791% (inactive) |
| Cc1ccc(-c2cc(C(F)(F)F)n3ncc(C(=O)O)c3n2)cc1 |  |  | -10.1% | -0.719% (inactive) |
| CCOC(=O)N1CCC(NC(=O)c2ccc3c(c2)N(C)C(=O)/C(=C/c2cccc(OC)c2)S3)CC1 |  | 2.91 µM (active) | -26% |  |
| CCn1ccnc1CN1CCC(n2nccc2NC(=O)CCc2ccccc2)CC1 |  |  | -1.05% | -5.74% (inactive) |
| CC(C)[C@H](N)c1cn([C@@H](CC(N)=O)C(=O)N2CCNCC2)nn1 | inactive |  | 10% |  |
| Cc1cccc(N(C)S(=O)(=O)c2c[nH]c3ccc([N+](=O)[O-])cc23)c1 |  | 2.59 µM (active) | -6.19% |  |
| O=C(CSc1nnc2c(Cl)cc(Cl)cn12)N1CCN(S(=O)(=O)c2ccccc2)CC1 |  |  | 0.68% | 29.6% (inactive) |
| O=C(CNc1cccc(S(=O)(=O)N2CCOCC2)c1)Nc1ccccc1F | inactive |  | 4.62% |  |
| Nc1ccc2c(c1)C/C(=C/c1ccco1)C2=O |  |  |  | 27.6% (inactive) |
| COc1ccc(/C=N/N=C2/NC(=O)C(c3ccccc3)(c3ccccc3)S2)cc1 |  | 16.4 µM (active) | 1.45% |  |
| O=C1CCCc2c1cc(C(=O)NCc1ccco1)c(=O)n2-c1ccccc1 |  |  | 1.19% | 12.5% (inactive) |
| COc1ccc(C2CC(=O)c3sc(NC(C)=O)nc3C2)cc1 (stereo not drawn) |  |  | 20.9% | -1.03% (inactive) |
| COc1ccc(N2C(=O)CC(N3CCN(c4cccc(Cl)c4)CC3)C2=O)cc1 (stereo not drawn) | inactive |  | -1.05% |  |
| N#Cc1nc(COc2ccc(Cl)cc2)oc1N1CCCC1 |  | 23.1 µM (active) | -31% |  |
| CC1CCN(C(=O)c2ccccc2NS(=O)(=O)c2ccccc2)CC1 |  |  | 7.63% | -2.04% (inactive) |
